The panel holds about 83,000 compounds, 20% with a hit somewhere; the sample as a whole holds those more often.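 Plates (96-well) were seeded with cells, treated with compound at one concentration, and incubated for 48 hours before percent growth was determined.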 The source made the active and inactive calls. Rule for the calls: active = growth percent below 10; inactive = the rest.
What follows are molecules tested on RPMI-8226 leukemia (assay: NCI-60 one-dose screen, 48 h (100 = growth as untreated, 0 = no growth, -100 = all killed)). Conditions: 10 µM unless noted.

Q: `CSc1ccc2c(c1)N(CCC1CCCCN1C)c1ccccc1S2` (centres undefined) was tested. Which growth did it give?
A: 26.3% (inactive)

Q: `COc1ccc(-c2c(-c3cc(OC)c(OC)c(OC)c3)noc2N)cc1` was tested. Which growth did it give?
A: 10.9% (inactive)

Q: With `Clc1ccc(-c2nc(-c3cccs3)no2)c(Cl)c1` as the molecule, how does the growth read?
A: 86% (inactive)

Q: With `COc1ccc(/C=N/NC(=O)c2ccc(S(C)(=O)=O)cc2)cc1OC` as the molecule, how does the growth read?
A: 97.1% (inactive)

Q: For `CO[C@H]1/C=C/O[C@@]2(C)Oc3c(C)c(O)c4c(O)c(c(/C=N/N5CCN(C)CC5)c(O)c4c3C2=O)NC(=O)/C(C)=C\C=C\C(C)[C@H](O)[C@@H](C)[C@@H](O)[C@@H](C)[C@@H](OC(C)=O)[C@@H]1C` (some centres undefined), which growth is on record?
A: 108% (inactive)

Q: For `CCCCOc1ccc(C(C)(C)c2ccc(OCCCC)cc2)cc1`, which growth is on record?
A: 91% (inactive)

Q: For `O=C1N(C2CCCCC2)C(=O)N1C1CCCCC1`, which growth is on record?
A: -16.7% (active)

Q: How did the growth turn out when `CC(C)COCC(CN(Cc1ccccc1)c1ccccc1)N1CCCC1` (centres undefined) was run?
A: 46.4% (inactive)

Q: Which growth does the source give for `ClC1=C(Cl)C(Cl)=C(Cl)C1=Cc1ccc(Cl)cc1` here?
A: -43.2% (active)

Q: With `O=C(Cc1ccccn1)C(F)(F)C(F)(F)C(F)(F)F` as the molecule, how does the growth read?
A: 100% (inactive)

Q: Which growth does the source give for `Cc1cc(CC(=O)O)n(C)c1C(=O)c1ccc(Cl)cc1` here?
A: 103% (inactive)

Q: `CCCCC(C#N)C(N)=O` (centres undefined) was tested. Which growth did it give?
A: 102% (inactive)

Q: With `Cc1cccc(Cl)c1NC(=O)c1ccc2nc(NC(=O)NC3CC(C)(C)NC(C)(C)C3)sc2c1` as the molecule, how does the growth read?
A: 87.1% (inactive)

Q: Which growth does the source give for `OC(c1cc(C(F)(F)F)nc2c(C(F)(F)F)cccc12)C1CCCCN1` (centres undefined) here?
A: 80% (inactive)

Q: Which growth does the source give for `CC[C@]1(O)CC2CN(CCc3c([nH]c4ccccc34)[C@@](C(=O)OC)(c3cc4c(cc3OC)N(C)[C@H]3[C@@](O)(C(=O)OC)[C@H](OC(C)=O)[C@]5(CC)C=CCN6CC[C@]43[C@@H]65)C2)C1` (some centres undefined) here?
A: 2.81% (active)

Q: For `CC1CC(C)/C(=N/NC(N)=O)C(C(O)CC2CCC(=O)NC2=O)C1` (centres undefined), which growth is on record?
A: 50.4% (inactive)

Each molecule was assayed on OVCAR-8 ovarian in the same assay as above. Conditions: 10 µM unless noted.

Q: `CCOC(=O)c1ccccc1OC(=O)NNc1ccccc1` was tested. Which growth did it give?
A: 71.3% (inactive)

Q: For `CC(=O)n1c2ccccc2c2ccccc21`, which growth is on record?
A: 100% (inactive)

Q: How did the growth turn out when `CSc1ccc2c(c1)N(CCC1CCCCN1C)c1ccccc1S2` (centres undefined) was run?
A: 69.9% (inactive)

Q: `O=C(/C=C/c1cc2ccccc2[nH]c1=O)c1ccc(O)cc1` was tested. Which growth did it give?
A: 22.3% (inactive)

Q: With `COc1ccc(-c2c(-c3cc(OC)c(OC)c(OC)c3)noc2N)cc1` as the molecule, how does the growth read?
A: 24.9% (inactive)

Q: How did the growth turn out when `Clc1ccc(-c2nc(-c3cccs3)no2)c(Cl)c1` was run?
A: 97.1% (inactive)

Q: With `CC(C)C/C(=N\NC(=O)c1ccncc1)c1cc(Cl)ccc1O` as the molecule, how does the growth read?
A: 11.7% (inactive)

Q: For `CO[C@H]1/C=C/O[C@@]2(C)Oc3c(C)c(O)c4c(O)c(c(/C=N/N5CCN(C)CC5)c(O)c4c3C2=O)NC(=O)/C(C)=C\C=C\C(C)[C@H](O)[C@@H](C)[C@@H](O)[C@@H](C)[C@@H](OC(C)=O)[C@@H]1C` (some centres undefined), which growth is on record?
A: 100% (inactive)

Q: `COc1cc(/C=C/C(=O)c2ccc(F)cc2)ccc1OCCCCCOc1cc2c(cc1OC)C(=O)N1CCCC1C=N2` (centres undefined) was tested. Which growth did it give?
A: 4.8% (active)

Q: `CCCCCCCC/C=C/CCCCCCCC1=NC(C)(C)CN1CCO` was tested. Which growth did it give?
A: 45% (inactive)

Q: Which growth does the source give for `COc1cc(/C=C2\COc3ccc(O)c(O)c3C2=O)cc(OC)c1` here?
A: 14.6% (inactive)

Q: For `CCCCCCCC/C=C/CCCCCCCC1=NC(C)(C)CN1CC(C)O` (centres undefined), which growth is on record?
A: 38.8% (inactive)

Q: How did the growth turn out when `CC12CCC3C(CCC4CC(=O)/C(=C\O)CC43C)C1CCC(=O)O2` (centres undefined) was run?
A: 101% (inactive)

Q: With `Nc1ccccc1-c1ccc([N+](=O)[O-])cc1` as the molecule, how does the growth read?
A: 75.3% (inactive)

Q: How did the growth turn out when `CC1=C(C(=O)Nc2ccccc2)C(c2ccc3c(c2)OCCO3)NC(=O)N1` (centres undefined) was run?
A: 102% (inactive)

Q: With `O=C(/C=C/c1ccccc1)CC(c1ccccc1)N1CCOCC1` (centres undefined) as the molecule, how does the growth read?
A: 85.1% (inactive)

Q: Which growth does the source give for `COc1cccc(/C=C2\COc3ccc(O)c(O)c3C2=O)c1OC` here?
A: 18.3% (inactive)

Q: With `Cc1cc(CC(=O)O)n(C)c1C(=O)c1ccc(Cl)cc1` as the molecule, how does the growth read?
A: 97.7% (inactive)

Q: How did the growth turn out when `CCOc1cc(C(C)(C)C)ccc1C1=N[C@H](c2ccc(Cl)cc2)[C@H](c2ccc(Cl)cc2)N1C(=O)N1CCN(CC#Cc2cccc3c2CN([C@@H]2CCC(=O)NC2=O)C3=O)CC1` was run?
A: 17.2% (inactive)

Q: How did the growth turn out when `CCCCCCCCCCCCCCCCCC1=NC(C)(C)CN1CCO` was run?
A: 1.75% (active)

Q: For `COc1ccc(OC)c(/C=C/c2nc(=S)n(-c3ccc(Cl)cc3)[nH]2)c1`, which growth is on record?
A: 88.6% (inactive)

Q: For `Clc1ccccc1[C@@H]1C[C@@H]2Cc3cc(Br)c4ccccc4c3N1O2`, which growth is on record?
A: 61.1% (inactive)

Q: How did the growth turn out when `Cc1c(C(N)=O)sc2c1C(=O)N(Cc1ccccc1)C1=NN=C(c3ccc(Cl)cc3)CN12` was run?
A: 18.1% (inactive)

Q: How did the growth turn out when `ClC1=C(Cl)C(=C2C(Cl)=C(Cl)C(Cl)=C2Cl)C(Cl)=C1Cl` was run?
A: 97.7% (inactive)

Q: For `Clc1ccc(-n2cnc3c(Cl)ncnc32)cc1Cl`, which growth is on record?
A: 88% (inactive)

Q: For `CC[C@]1(O)CC2CN(CCc3c([nH]c4ccccc34)[C@@](C(=O)OC)(c3cc4c(cc3OC)N(C)[C@H]3[C@@](O)(C(=O)OC)[C@H](OC(C)=O)[C@]5(CC)C=CCN6CC[C@]43[C@@H]65)C2)C1` (some centres undefined), which growth is on record?
A: 12.6% (inactive)

Q: Which growth does the source give for `CN1C(=O)/C(=C/c2nc(-c3cccc(F)c3)n3ccccc23)c2ccccc21` here?
A: 34.9% (inactive)

Q: How did the growth turn out when `O=C1OCCCCCCCCCC#Cc2ccccc21` was run?
A: 105% (inactive)

Reference: PubChem BioAssay (NCI)
